About 83,000 compounds went through this panel and 20% of them were active in at least one assay; those are over-represented in the sample as a whole.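 For each line, cells grew in 96-well plates with the test compound present at a single concentration for 48 hours.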 Values without a mark were called inactive. Calls of active or inactive are those of the source. Rule for the calls: active = growth percent below 10; inactive = the rest.
These compounds were tested on UACC-62 melanoma (assay: NCI-60 one-dose screen, 48 h (100 = growth as untreated, 0 = no growth, -100 = all killed)). Details: 10 µM unless noted.

SMILES	growth
C#CC(OC(=O)N(C)C)(c1ccccc1)c1ccc(F)cc1 (stereo unspecified)	86.2%
CC(C)c1ccc(C(=O)Nc2sc3c(c2C#N)CCC(=O)C3)cc1	-27.8% (active)
c1coc2occoc=2o1	102%
Cc1cc(SC#N)ncn1	93.5%
Cc1ccc(NCCN2CCCCC2)c2c(=O)c3ccccc3sc12	-2.99% (active)
O=C(NCCCNC(=O)OCc1ccc2cccc(O)c2n1)OCc1ccc2cccc(O)c2n1	39.6%
O=[N+]([O-])c1ccc(O)c(-c2nc3ccccc3s2)c1	41.3%
COc1ccc(C(=O)CSc2nccc(Nc3ccc(C(=O)O)cc3)n2)cc1	89.7%
C=C(C)[C@@H]1CC[C@]2(C(=O)NCCNCCNC(=O)OC(C)(C)C)CC[C@]3(C)[C@H](CC[C@@H]4[C@@]5(C)CCC(=O)C(C)(C)[C@@H]5CC[C@]43C)[C@@H]12	48.2% [100 µM]
Cc1ccc(-c2cn(C/C=C3\C=CN(S(=O)(=O)c4ccccc4)CC3)nn2)cc1	64%
CC1(C)CC[C@]23CC[C@]4(C)[C@H](CC[C@@H]5[C@@]6(C)C/C(=C/c7ccncc7)C(=O)C(C)(C)[C@@H]6CC[C@]54C)[C@H]2[C@H]1OC3=O	56.4% [100 µM]
CCN(CC)CCCOc1ccc2c(c1)O/C(=C\c1cccc(OC)c1)C2=O	95.6%
CC1Cc2c(Cl)ncnc2N(C)c2ccc(O)cc21 (stereo unspecified)	33.8%
CSc1cccc([N+](=O)[O-])c1	98%
CSc1nc(=S)c2nc(SC)n(-c3ccccc3)c2[nH]1	90.3%
O=c1[nH]cnc2c1ccn2C1OC(CO)C(O)C1O (stereo unspecified)	73.3%
COc1ccc(N(c2nc(-c3ccc([N+](=O)[O-])cc3)cs2)C(C)C)cc1	68.4%
COc1cc(NN=C(c2ccc(O)cc2)c2ccc(O)cc2)c([N+](=O)[O-])cc1[N+](=O)[O-]	73.9%
COc1ccc2nc3c(cc2c1)C(=O)CC(C(F)(F)F)C3 (stereo unspecified)	39.8%

SMILES	growth
CCOc1ccc(S(=O)(=O)Nc2ccc3c(c2)N(S(=O)(=O)CC)CCC3)cc1	64.8%
O=C(Nc1ccc(C(=O)/C=C/c2ccc(N3CCOCC3)cc2)cc1)Nc1ccc([N+](=O)[O-])cc1	79.6%
C=C(C)[C@@H]1CC[C@]2(C)[C@H](CC[C@@H]3[C@@H]([C@@](C)(O)CCC=C(C)C)CC[C@]32C)[C@@]1(C)CCC(=O)N1CCN(C)CC1	-95.2% [100 µM] (active)
C=C(C)[C@@H]1CC[C@]2(COCCCN)CC[C@]3(C)[C@H](CC[C@@H]4[C@@](C)(CCCNCCCN)[C@H](C(=C)C)CC[C@]43C)[C@@H]12	-72.4% [100 µM] (active)
COc1cc2c(cc1OCCCN1CCN(CCCOc3cc4c(cc3OC)C(=O)N3C[C@H](F)C[C@H]3C=N4)CC1)N=C[C@@H]1C[C@@H](F)CN1C2=O	-59.7% (active)
CC(C)c1ccc(/C=N/N=C(N)N)cc1	95.8%
CCCCCCCCCCCCCCCCCCNC(=S)N/N=C/c1ccc(OC)c(OC)c1	86.1%
C=C(C)[C@@H]1CC[C@]2(C)[C@H](CC[C@@H]3[C@@H]([C@@](C)(O)CCC=C(C)C)CC[C@]32C)[C@@]1(C)CCC(=O)O	-75.3% [100 µM] (active)
Cc1ccc(S(=O)(=O)Oc2ccc([N+](=O)[O-])cc2[N+](=O)[O-])cc1	82.5%
C=CCCCCOc1ccccc1-c1cnc(OCCCCC=C)n1C	55.7%
Cc1ncc(C(=O)Nc2ccc(CN3CCN(C)CC3)c(C(F)(F)F)c2)cc1C#Cc1c(N)ncc2ccc(C#N)cc12	22.5%
CCc1cccc(Cl)c1	101%
Cc1ccc(S(=O)(=O)N/N=C2\CC3CCC2(C)C3(C)C)cc1 (stereo unspecified)	77.2%
COc1ccc(C(C(=O)O)c2ccc(OC)cc2)cc1	116%
Fc1ccc(NC(=S)c2ccccc2)cc1	88.9%
c1cc2ccc3cc2cc1CNCCN1CCNCc2ccc4ccc(cc4c2)CNCCN(CCNC3)CCNCc2ccc3ccc(cc3c2)CNCC1	30.1%
Cn1cc(-c2nnc(-c3ccccc3)s2)c2cc(Br)cnc21	69.5%
CCOc1ccc2sc(NS(=O)(=O)c3ccc(N)cc3)nc2c1	93%
COc1ccc2c(c1)C(C)Cc1c(Cl)ncnc1N2C (stereo unspecified)	0.755% (active)

What follows are compounds tested on LOX IMVI melanoma in the same assay as above. Details: 10 µM unless noted.

SMILES	growth
C#CC(OC(=O)N(C)C)(c1ccccc1)c1ccc(F)cc1 (stereo unspecified)	78.3%
CC(C)c1ccc(C(=O)Nc2sc3c(c2C#N)CCC(=O)C3)cc1	16.7%
c1coc2occoc=2o1	102%
Cc1cc(SC#N)ncn1	93.7%
Cc1ccc(NCCN2CCCCC2)c2c(=O)c3ccccc3sc12	-50.1% (active)
O=C(NCCCNC(=O)OCc1ccc2cccc(O)c2n1)OCc1ccc2cccc(O)c2n1	-73.2% (active)
O=[N+]([O-])c1ccc(O)c(-c2nc3ccccc3s2)c1	61%
COc1ccc(C(=O)CSc2nccc(Nc3ccc(C(=O)O)cc3)n2)cc1	101%
C=C(C)[C@@H]1CC[C@]2(C(=O)NCCNCCNC(=O)OC(C)(C)C)CC[C@]3(C)[C@H](CC[C@@H]4[C@@]5(C)CCC(=O)C(C)(C)[C@@H]5CC[C@]43C)[C@@H]12	39.6% [100 µM]
Cc1ccc(-c2cn(C/C=C3\C=CN(S(=O)(=O)c4ccccc4)CC3)nn2)cc1	97.8%
CC1(C)CC[C@]23CC[C@]4(C)[C@H](CC[C@@H]5[C@@]6(C)C/C(=C/c7ccncc7)C(=O)C(C)(C)[C@@H]6CC[C@]54C)[C@H]2[C@H]1OC3=O	76.7% [100 µM]
CCN(CC)CCCOc1ccc2c(c1)O/C(=C\c1cccc(OC)c1)C2=O	70.7%
CC1Cc2c(Cl)ncnc2N(C)c2ccc(O)cc21 (stereo unspecified)	11.9%
CSc1cccc([N+](=O)[O-])c1	92.5%
CSc1nc(=S)c2nc(SC)n(-c3ccccc3)c2[nH]1	90.9%
O=c1[nH]cnc2c1ccn2C1OC(CO)C(O)C1O (stereo unspecified)	27.8%
COc1ccc(N(c2nc(-c3ccc([N+](=O)[O-])cc3)cs2)C(C)C)cc1	80.9%
COc1cc(NN=C(c2ccc(O)cc2)c2ccc(O)cc2)c([N+](=O)[O-])cc1[N+](=O)[O-]	34.4%
COc1ccc2nc3c(cc2c1)C(=O)CC(C(F)(F)F)C3 (stereo unspecified)	43.8%

SMILES	growth
CCOc1ccc(S(=O)(=O)Nc2ccc3c(c2)N(S(=O)(=O)CC)CCC3)cc1	83.4%
O=C(Nc1ccc(C(=O)/C=C/c2ccc(N3CCOCC3)cc2)cc1)Nc1ccc([N+](=O)[O-])cc1	107%
C=C(C)[C@@H]1CC[C@]2(C)[C@H](CC[C@@H]3[C@@H]([C@@](C)(O)CCC=C(C)C)CC[C@]32C)[C@@]1(C)CCC(=O)N1CCN(C)CC1	-100% [100 µM] (active)
C=C(C)[C@@H]1CC[C@]2(COCCCN)CC[C@]3(C)[C@H](CC[C@@H]4[C@@](C)(CCCNCCCN)[C@H](C(=C)C)CC[C@]43C)[C@@H]12	-49.7% [100 µM] (active)
COc1cc2c(cc1OCCCN1CCN(CCCOc3cc4c(cc3OC)C(=O)N3C[C@H](F)C[C@H]3C=N4)CC1)N=C[C@@H]1C[C@@H](F)CN1C2=O	5.06% (active)
CC(C)c1ccc(/C=N/N=C(N)N)cc1	83.6%
CCCCCCCCCCCCCCCCCCNC(=S)N/N=C/c1ccc(OC)c(OC)c1	95.2%
C=C(C)[C@@H]1CC[C@]2(C)[C@H](CC[C@@H]3[C@@H]([C@@](C)(O)CCC=C(C)C)CC[C@]32C)[C@@]1(C)CCC(=O)O	-100% [100 µM] (active)
Cc1ccc(S(=O)(=O)Oc2ccc([N+](=O)[O-])cc2[N+](=O)[O-])cc1	10.1%
C=CCCCCOc1ccccc1-c1cnc(OCCCCC=C)n1C	69.1%
Cc1ncc(C(=O)Nc2ccc(CN3CCN(C)CC3)c(C(F)(F)F)c2)cc1C#Cc1c(N)ncc2ccc(C#N)cc12	-62.4% (active)
CCc1cccc(Cl)c1	103%
Cc1ccc(S(=O)(=O)N/N=C2\CC3CCC2(C)C3(C)C)cc1 (stereo unspecified)	92.3%
COc1ccc(C(C(=O)O)c2ccc(OC)cc2)cc1	106%
Fc1ccc(NC(=S)c2ccccc2)cc1	112%
c1cc2ccc3cc2cc1CNCCN1CCNCc2ccc4ccc(cc4c2)CNCCN(CCNC3)CCNCc2ccc3ccc(cc3c2)CNCC1	-7.72% (active)
Cn1cc(-c2nnc(-c3ccccc3)s2)c2cc(Br)cnc21	83.3%
CCOc1ccc2sc(NS(=O)(=O)c3ccc(N)cc3)nc2c1	105%
COc1ccc2c(c1)C(C)Cc1c(Cl)ncnc1N2C (stereo unspecified)	-69.2% (active)
